# Laboratory results taken from PubChem BioAssay.
# “And” between values parts separate entries of the source, which are not always exact repeats. Identical values can stand only once. The source made the active and inactive calls.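 How the source made its calls, unless noted: active means z-score of at least 1.8 in each of two replicates, scored against plate mean and spread of sample wells; inactive means the rest.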
# Assays:
# [1] = biological target: NAD(+) hydrolase SARM1 (Homo sapiens) (UniProt Q6SZW1); test: blocking NAD cleavage by SARM1 SAM-TIR – cell lysate, NAD-Glo luminescence (AID 1508614;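 active means compound whose remaining NAD level is above about 45 nM, limit read from the data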); settings: SAM-TIR HEK293T lysate NADase, at 1 µM, stronger effect = higher value
# Chain of NAD(+) hydrolase SARM1 (Homo sapiens) (Q6SZW1 whole entry, looked up): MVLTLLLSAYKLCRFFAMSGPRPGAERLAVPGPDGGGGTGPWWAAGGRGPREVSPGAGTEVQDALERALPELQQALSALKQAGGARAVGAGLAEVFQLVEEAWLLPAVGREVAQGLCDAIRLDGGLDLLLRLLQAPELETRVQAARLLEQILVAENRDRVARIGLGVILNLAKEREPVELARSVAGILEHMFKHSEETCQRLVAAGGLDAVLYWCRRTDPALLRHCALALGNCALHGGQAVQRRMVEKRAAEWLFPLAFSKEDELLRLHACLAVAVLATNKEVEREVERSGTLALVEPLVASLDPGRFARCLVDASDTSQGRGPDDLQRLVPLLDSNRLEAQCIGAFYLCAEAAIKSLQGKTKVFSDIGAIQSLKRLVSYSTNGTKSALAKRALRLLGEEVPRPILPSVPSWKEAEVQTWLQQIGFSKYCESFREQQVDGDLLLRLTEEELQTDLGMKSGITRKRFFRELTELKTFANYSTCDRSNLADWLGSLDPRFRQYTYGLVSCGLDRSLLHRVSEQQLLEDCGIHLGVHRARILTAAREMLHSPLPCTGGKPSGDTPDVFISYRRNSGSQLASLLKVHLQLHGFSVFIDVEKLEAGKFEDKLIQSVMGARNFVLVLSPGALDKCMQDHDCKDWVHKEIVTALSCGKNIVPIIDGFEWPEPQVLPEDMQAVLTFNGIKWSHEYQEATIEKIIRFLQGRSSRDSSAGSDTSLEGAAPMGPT
# [2] = galactose survival enhancers in mitochondrial complex I cybrids – cell-based, galactose medium, ATP luminescence, primary screen (AID 1645843); settings: complex I mutant cybrid cells, 72 h, stronger effect = higher value;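 further: positive z means more ATP and so rescue of galactose-driven cybrid death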
# F380Y = test: BK channel mutant inhibitors and activators – cell-based, U2OS BacMam, thallium flux, beta subunits, selectivity assay, profiling panel (AID 1259406;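 active means thallium flux through the channel raised or lowered by more than 3 SD from vehicle-only wells, actives on both sides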;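 further: initial slope of Thallos dye fluorescence rise after thallium is added; log ratio against the mean of 0.3% DMSO vehicle wells on the same plate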); settings: U2OS BacMam BK variants, at 30 µM
# F380Y/beta1 = test: as above; settings: U2OS BacMam BK variants, at 30 µM
# [3] = growth inhibition, single agent or in combination, cell-based, chromothripsis tumors, cisplatin or BGB combos (AID 1671449; in the data active means inhibition above about 80%;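 further: cells exposed for 96 hours; 0% = vehicle DMSO and 100% = killing by high DMSO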); settings: LFS_MB_P medulloblastoma cells
# [4] = growth inhibition, single agent and combos, cell-based, chromothripsis tumors, cisplatin or BGB combos (AID 1671450; in the data active means inhibition above about 80%;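 further: cells exposed to compound for four days; 0% = vehicle DMSO and 100% = cell killing by high DMSO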); settings: HDN33 neuroblastoma cells, stronger effect = higher value
# [5] = growth inhibition, single agents and combos, ICB984, cell-based, cisplatin or BGB combos, synergistic combos for chromothripsis tumors (AID 1671451; call rule not given here;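 further: cells exposed for 96 hours before readout; 0% = vehicle DMSO and 100% = killing by high DMSO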); settings: ICB984 medulloblastoma cells, drug combinations, stronger effect = higher value
# [6] = growth inhibition, single agents and combos, LFS_MB_1R, cell-based, cisplatin or BGB combos, synergistic combos for chromothripsis tumors (AID 1671452; in the data active means inhibition above about 80%;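 further: cells exposed for 96 hours before readout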); settings: LFS_MB_1R medulloblastoma cells, stronger effect = higher value
# [7] = growth inhibition, single agents and combos, HTB85, cell-based, BGB or cisplatin IC20 combos, synergistic combos for chromothripsis tumors (AID 1671453; in the data active means inhibition above about 80%;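 further: cells exposed for 96 hours before readout; 0% = vehicle DMSO and 100% = high DMSO killing control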); settings: HTB85 osteosarcoma cells, drug combinations, stronger effect = higher value
# [8] = growth inhibition, single agents and combos, CRL2098, cell-based, BGB or cisplatin IC20 combos, synergistic combos for chromothripsis tumors (AID 1671454; in the data active means inhibition above about 80%;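 further: cells exposed for 96 h before readout; 0% = vehicle DMSO and 100% = killing by high DMSO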); settings: CRL2098 osteosarcoma cells, drug combinations, stronger effect = higher value
# [9] = growth inhibition, single agents and combos, HD-MB03, cell-based, BGB or cisplatin IC20 combos, synergistic combos for chromothripsis tumors (AID 1671455; in the data active means inhibition above about 83%;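 further: 0% = vehicle DMSO and 100% = high DMSO as cytotoxic control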); settings: HD-MB03 medulloblastoma cells, stronger effect = higher value
# [10] = growth inhibition, single agents and combos, UWB1.289, cell-based, BGB or cisplatin combos, synergistic combos for chromothripsis tumors (AID 1671456; in the data active means inhibition above about 80%;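 further: cells exposed to compound for four days; 0% = vehicle DMSO and 100% = killing by high DMSO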); settings: UWB1.289 ovarian carcinoma cells, stronger effect = higher value
# [11] = growth inhibition, single agents and combos, LFS_MB_2R, cell-based, cisplatin combos, synergistic combos for chromothripsis tumors (AID 1671457; in the data active means inhibition above about 80%;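 further: cells exposed to compound for four days before readout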); settings: LFS_MB_2R medulloblastoma cells, stronger effect = higher value
# [12] = growth inhibition, MDA-MB-436, cell-based, BGB or cisplatin combos, synergistic combos for chromothripsis tumors (AID 1671458; call rule not given here;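 further: cells exposed for 96 hours; 0% = vehicle DMSO and 100% = killing by high DMSO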); settings: MDA-MB-436 breast carcinoma growth inhibition, drug combinations, stronger effect = higher value
# [13] = UWB1.289_BRCA1 ovarian cancer growth, cell-based, BGB or cisplatin combinations (AID 1671459; in the data active means inhibition above about 80%); settings: UWB1.289 BRCA1 ovarian carcinoma, drug combinations, stronger effect = higher value
# [14] = drug combination toxicity in non-malignant astrocytes – cell-based, BGB or cisplatin IC20 combos, cytotoxicity control for chromothriptic childhood tumor combination screen (AID 1671460; in the data active means inhibition above about 80%;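 further: cells exposed to compounds for 96 hours before viability readout; 0% = vehicle and 100% = killing control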); settings: Human astrocytes, viability inhibition, drug combinations, at 0.5 µM, stronger effect = higher value
# [15] = BT084 cell growth, single and combined drugs, ICGC_MB145, cisplatin and BGB IC40 combos (AID 1671461; in the data active means inhibition above about 80%;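 further: cells exposed to drugs for 96 hours; 0% = vehicle DMSO and 100% = high DMSO full killing control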); settings: BT084 medulloblastoma cells, drug combinations, stronger effect = higher value
# [16] = measured here: combination with BGB IC40, at 0.05 µM
# [17] = measured here: combination with cisplatin, at 0.5 µM
# [18] = measured here: combination with cisplatin, at 5 µM
smiles,measurement,setting,value
CC(C)(O)c1ccccc1CC[C@@H](SCC1(CC(=O)O)CC1)c1cccc(/C=C/c2ccc3ccc(Cl)cc3n2)c1,remaining NAD,[1],10 nM (inactive)
same,z-score,[2],0.48 (inactive)
same,log fold change Tl+ flux,F380Y,0.278 (active)
same,log fold change Tl+ flux,F380Y/beta1,0.853 (active)
CCOc1cc(CC(=O)N[C@@H](CC(C)C)c2ccccc2N2CCCCC2)ccc1C(=O)O,remaining NAD,[1],10 nM (inactive)
same,z-score,[2],3.92 (active)
same,log fold change Tl+ flux,F380Y,0.252 (active)
same,log fold change Tl+ flux,F380Y/beta1,0.45 (active)
NC1CCN(c2nc3c(cc2F)c(=O)c(C(=O)O)cn3-c2ccc(F)cc2F)C1 (stereo not drawn),z-score,[2],0.62 (inactive) and -0.04 (inactive)
same,log fold change Tl+ flux,F380Y,-0.0112 (inactive)
same,log fold change Tl+ flux,F380Y/beta1,0.0192 (inactive)
Brc1c(NC2=NCCN2)ccc2nccnc12,z-score,[2],0.235 (inactive) and -0.385 (inactive) and -0.11 (inactive)
same,log fold change Tl+ flux,F380Y,-0.0564 (inactive)
same,log fold change Tl+ flux,F380Y/beta1,0.00839 (inactive)
COC(=O)C1=C(C)NC(C)=C(C(=O)OC(C)C)C1c1cccc2nonc12 (stereo not drawn),remaining NAD,[1],10 nM (inactive)
same,z-score,[2],1.15 (inactive)
same,log fold change Tl+ flux,F380Y,0.00609 (inactive)
same,log fold change Tl+ flux,F380Y/beta1,0.106 (active)
C[C@H]1COc2c(C3(N)CC3)c(F)cc3c(=O)c(C(=O)O)cn1c23,remaining NAD,[1],10 nM (inactive)
same,z-score,[2],0.735 (inactive)
same,inhibition,"[3]; at 0.5 µM, stronger effect = higher value",-4.46% (inactive)
same,inhibition,"[3]; measured here: combination with BGB IC20, at 0.005 µM",-13%
same,inhibition,"[3]; measured here: combination with BGB IC40, at 0.005 µM",-17.8%
same,inhibition,[3]; [16],-33.8%
same,inhibition,"[3]; measured here: combination with cisplatin, at 0.5 µM, stronger effect = higher value",-7.85%
same,inhibition,"[3]; measured here: combination with cisplatin, at 5 µM, stronger effect = higher value",-33.3%
same,inhibition,"[4]; BGB combo, at 5 µM",-18.1%
same,inhibition,[4]; at 0.5 µM,-10.4% (inactive)
same,inhibition,"[4]; cisplatin combo, at 5 µM",-7.06%
same,inhibition,"[4]; measured here: with BGB IC20 combination, at 0.5 µM",-22.3%
same,inhibition,"[4]; measured here: with cisplatin IC20 combination, at 0.5 µM",-3.47%
same,inhibition,"[4]; single agent, at 5 µM",-13.5%
same,inhibition,"[5]; BGB IC20 combo, at 0.005 µM",-21.1%
same,inhibition,"[5]; BGB IC40 combo, at 0.005 µM",4.03%
same,inhibition,"[5]; BGB IC40 combo, at 0.05 µM",-27.4%
same,inhibition,[5]; at 0.5 µM,-17.9% (inactive)
same,inhibition,"[5]; cisplatin combo, at 0.05 µM",-30.9%
same,inhibition,"[5]; cisplatin combo, at 0.5 µM",-13.3%
same,inhibition,"[5]; cisplatin combo, at 5 µM",-41.9%
same,inhibition,"[5]; measured here: 5 uM single agent, at 5 µM",-29.9%
same,inhibition,[6]; at 0.5 µM,-26.1% (inactive)
same,inhibition,[6]; [16],-41.4%
same,inhibition,[6]; [17],-26.2%
same,inhibition,[6]; [18],-29.7%
same,inhibition,[7]; at 0.5 µM,-9.68% (inactive)
same,inhibition,"[7]; measured here: with BGB IC20, at 0.5 µM",-30.1%
same,inhibition,"[7]; measured here: with BGB IC20, at 5 µM",-48.1%
same,inhibition,"[7]; measured here: with cisplatin IC20, at 0.5 µM",-17.4%
same,inhibition,"[7]; measured here: with cisplatin IC20, at 5 µM",-41%
same,inhibition,"[7]; single agent, at 5 µM",3.14%
same,inhibition,[8]; at 0.5 µM,-44.1% (inactive)
same,inhibition,"[8]; measured here: combination with BGB at IC20, at 0.5 µM",-27.6%
same,inhibition,"[8]; measured here: combination with cisplatin at IC20, at 0.5 µM",-41.6%
same,inhibition,[9]; at 0.5 µM,-8.87% (inactive)
same,inhibition,"[9]; measured here: combo with BGB at IC20, at 0.5 µM",-6%
same,inhibition,"[9]; measured here: combo with cisplatin at IC20, at 0.5 µM",-11.8%
same,inhibition,[10]; at 0.5 µM,2.11% (inactive)
same,inhibition,"[10]; measured here: inhibition with BGB combination, at 0.05 µM",-7.87%
same,inhibition,"[10]; measured here: inhibition with cisplatin combination, at 0.05 µM",-10.7%
same,inhibition,[11]; at 0.5 µM,-20.7% (inactive)
same,inhibition,[11]; [17],-28.1%
same,inhibition,[11]; [18],-123%
same,inhibition,[12]; at 0.5 µM,-24.5% (inactive)
same,inhibition,"[12]; measured here: BGB combination, at 0.5 µM",-30.5%
same,inhibition,"[12]; measured here: BGB combination, at 5 µM",-26.3%
same,inhibition,"[12]; measured here: cisplatin combination, at 0.5 µM",-33.6%
same,inhibition,"[12]; measured here: cisplatin combination, at 5 µM",0.273%
same,inhibition,"[13]; BGB combination, concentration series, at 5 µM",-9.44%
same,inhibition,[13]; at 0.5 µM,-1.55% (inactive)
same,inhibition,"[13]; cisplatin combination, concentration series, at 5 µM",-1.09%
same,inhibition,[14],5.46% (inactive)
same,inhibition,[14]; measured here: combo with BGB IC20,4.83%
same,inhibition,[14]; measured here: combo with cisplatin IC20,-0.547%
same,inhibition,[15]; at 0.5 µM,-36.3% (inactive)
same,inhibition,"[15]; cisplatin combination, at 0.5 µM",-17.3%
same,inhibition,"[15]; cisplatin combination, at 5 µM",-31.8%
same,inhibition,"[15]; measured here: BGB IC40 combination 0.05 uM, at 0.05 µM",22.3%
same,inhibition,"[15]; single agent, at 5 µM",-28.3%
